# “And” between values parts separate entries of the source, which are not always exact repeats. Equal entries are not always repeated. Records with an inconclusive call do not appear. A call without a number means that no potency is given here. Where a structure was tested more than once in an assay, its records may differ in their call. The source made the active and inactive calls. Unless noted, the call rests on the fitted dose curve; in most records, active means well fitted curve in the direction sought with a large enough effect; inconclusive means small, poorly fitted or top-dose-only effect, or another doubt; inactive means no such curve, though single readings can be large; an effect the other way counts as inactive or inconclusive.
# Tests used:
# [1] = target: Guanine nucleotide-binding protein G(i) subunit alpha-1 (Homo sapiens) (UniProt P63096); assay: qHTS Assay for Inhibitors of RGS12 GoLoco Motif Activity (Green Fluorophore) (AID 879);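 further: negative values mean loss of peptide binding seen as reduced polarization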
# In short: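 A drop in FITC polarization marked displacement of the FITC-tagged RGS12 GoLoco peptide (10 nM) from Gαi1 (50 nM). Compounds were incubated 10 min at room temperature in Tris pH 7.5 buffer containing 150 mM NaCl, 0.1 mM GDP and 0.05% NP40; unlabeled peptide titration served as control.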
# [2] = target: Cytochrome P450 2C9 (Homo sapiens) (UniProt P11712); assay: qHTS Assay for Inhibitors and Substrates of Cytochrome P450 2C9 (AID 883); further: nearly all actives have a fitted effect of over 60% in size; further: potency means the concentration at half of the fitted maximal effect
# In short: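 Human CYP2C9 (10nM) hydroxylated Luciferin-H (100uM, at its KM) to luciferin in 25mM KPO4. Compound was preincubated 10 min at 37C, then NADPH regeneration started a 60 min reaction at 37C. Luminescence was read after detection reagent, normalized to 57uM sulphaphenazole.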
# [3] = target: Cytochrome P450 3A4 (Homo sapiens) (UniProt P08684); assay: qHTS Assay for Inhibitors and Substrates of Cytochrome P450 3A4 (AID 884); further: nearly all actives have a fitted effect of over 50% in size; further: potency means the concentration at half of the fitted maximal effect
# In short: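 Luminescent readout of luciferin produced by CYP3A4 (20 nM) dealkylation of Luciferin-PPXE, 25 uM (its KM). NADPH-driven reaction ran 60 min at RT after 10 min compound preincubation; data scaled to 57 uM ketoconazole as 100% inhibition.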
# [4] = Confirmation and Secondary Assay for Modulators of Hemoglobin Beta Chain Splicing at IVS2 654 locus (AID 910);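 further: per-well total GFP intensity by laser scanning cytometry after 2-day treatment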
# In short: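 HeLa cells stably carrying EGFP interrupted by mutant beta-globin IVS2-654 intron (CMV-driven) were treated with compound for 2 days at 37C; corrected splicing was scored as total peak GFP intensity per well (488 nm excitation, 500-520 nm emission).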
# [5] = qHTS Assay for Identification of Small Molecule Agonists for Thrombopoietin (TPO) Signaling Pathway (AID 917); further: potency means the concentration at half of the fitted maximal effect
# In short: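 First, Ba/F3 cells with human TPO receptor were held overnight without IL-3. Next, compounds and TPO (26 pM final) were added. After 24 hrs at 37 C, luciferase detection reagent was added and luminescence measured following 10 min at room temperature.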
# [6] = Confirmation and Secondary Assay for Modulators of Hemoglobin Beta Chain Splicing at IVS2 705 locus (AID 930);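 further: HeLa cells stably expressing the EGFP-705 splicing reporter; series mostly up to about 46 µM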
# In short: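 HeLa cells stably carrying EGFP interrupted by mutant beta-globin IVS2-705 intron (CMV-driven) were seeded at 500 cells/well, treated next day with compound for 2 days at 37C; corrected splicing restores EGFP, read as total peak GFP intensity per well.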
# [7] = target: Muscarinic acetylcholine receptor M1 (Rattus norvegicus) (UniProt P08482); assay: qHTS Assay for Antagonists of Acetylcholine Muscarinic M1 Receptor: Kinetic Measurement of Intracellular Calcium Response (AID 943);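 further: Fluo-4 calcium signal as peak divided by basal fluorescence over 4 min; series mostly up to about 35 µM; nearly all actives have a fitted effect of over 75% in size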
# In short: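 Read-out: peak over basal Fluo-4 fluorescence, kinetic at 1 Hz for 4 min after EC80 carbachol (100 nM final). Rat M1-CHO cells, dye loaded 1 h at 37C, compound added 10 min before agonist.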
# [8] = target: Muscarinic acetylcholine receptor M1 (Rattus norvegicus) (UniProt P08482); assay: qHTS Assay for Antagonists of Acetylcholine Muscarinic M1 Receptor: Measurement of IP-One Response (AID 944); further: nearly all actives have a fitted effect of over 75% in size
# In short: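 Read-out: HTRF competition between d2-IP1 and Eu-cryptate anti-IP1 antibody, emission 620 and 665 nm. Stimulus was carbachol, EC80 (200 nM), for 30 min in M1-CHO cells (rat receptor), after 10 min compound pre-treatment.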
# [9] = target: Pyruvate kinase (Leishmania mexicana) (UniProt Q27686); assay: qHTS Validation Assay for Inhibitors of Leishmania Mexicana Pyruvate Kinase (AID 945); further: potency means the concentration at half of the fitted maximal effect
# In short: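 LmPYK E451W 0.2 nM; 0.5 mM PEP, 0.1 mM ADP, 7 mM MgCl2, 50 mM KCl, imidazole pH 7.2, 0.01% Tween 20, 0.05% BSA; 1 h RT; PKLight luminescence; DMSO-normalized.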
# [10] = Cellular Toxicity (caspase-3) N2a (AID 665); conditions: Potency: caspase-3 activation;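 further: compound exposure lasted 16 h at 37 °C before readout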; further: potency means the concentration at half of the fitted maximal effect
# In short: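 Luminescent Caspase-Glo 3/7 readout in N2a mouse neuroblastoma cells after 16 h compound exposure at 37 °C. Signal scaled to DMSO (basal) and 10 uM staurosporine (100%). Concentration-response fitted with Hill equation for AC50.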
# [11] = Cellular Toxicity (caspase-3) NIH 3T3 (AID 666)
# In short: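 NIH 3T3, 1000 cells/well, 5 hr settle then 16 hr compound at 37°C; Caspase-Glo 3/7, 20 min RT, luminescence. DMSO = basal, 100 uM tamoxifen = 100%. Hill-equation AC50, qHTS.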
# [12] = Cellular Toxicity (caspase-3) Renal Proximal Tubule (AID 667); conditions: Potency: caspase-3 activation;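 further: cells exposed to compound for 16 hours at 37 °C before detection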; further: potency means the concentration at half of the fitted maximal effect
# In short: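 Primary rat proximal tubule cells, 1000/well, 5 h plating at 37 °C, then compound 16 h at 37 °C. Caspase-Glo 3/7 reagent, 1 h RT, luminescence. Normalized to DMSO (basal) and 10 uM staurosporine (100%); Hill-fit AC50.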
# [13] = target: Cytochrome P450 3A4 (Homo sapiens) (UniProt P08684); assay: qHTS Assay for Activators of Cytochrome P450 3A4 (AID 885); further: nearly all actives have a fitted effect of over 65% in size
# In short: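 Luminescent readout of luciferin formed from 25 uM Luciferin-PPXE (KM level) by 20 nM CYP3A4 in 200 mM KPO4, with 60 min NADPH-driven reaction at room temperature after 10 min compound exposure. Ketoconazole (57 uM) defined 100% inhibition.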
# [14] = target: Cytochrome P450 2D6 (Homo sapiens) (UniProt P10635); assay: qHTS Assay for Inhibitors and Substrates of Cytochrome P450 2D6 (AID 891); further: nearly all actives have a fitted effect of over 60% in size; further: potency means the concentration at half of the fitted maximal effect
# In short: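 Luminescent read-out of luciferin formed by 5 nM human CYP2D6 demethylating 30 uM Luciferin-ME EGE (Km level) over 60 min at room temperature after NADPH regeneration addition. Data normalized to full inhibition by 1.43 uM quinidine.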
# [15] = Cell Viability - LYMP2-001 (AID 921); further: nearly all actives have a fitted effect of over 70% in size; further: potency means the concentration at half of the fitted maximal effect
# In short: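 Human lymphoblastoid cells (Coriell), 2500 per well, were preincubated 5 hr at 37 C, then exposed to compounds in complete medium for 24 hr at 37 C. Cellular ATP was read by CellTiter-Glo luminescence; AC50 from Hill fits of concentration-response data.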
# [16] = qHTS Assay for Identification of Small Molecule Antagonists for NFkB Signaling Pathway (AID 895; active means well fitted inhibition curve with a large enough effect in the signal ratio, with a control signal flat, not every such curve was filed as active; the % refers to the signal ratio; further: potency means the concentration at half of the fitted maximal effect)
# In short: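 NFkB-bla ME-180 cervical carcinoma cells with beta-lactamase reporter under NFkB response element; compounds added, then TNF alpha at 10 pM final (EC50), 5 h at 37 C. LiveBLAzer substrate 2 h, room temperature; emission 460/530 nm at 405 nm excitation.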
# [17] = target: Cytochrome P450 2C19 (Homo sapiens) (UniProt P33261); assay: qHTS Assay for Inhibitors and Substrates of Cytochrome P450 2C19 (AID 899); further: nearly all actives have a fitted effect of over 60% in size; further: potency means the concentration at half of the fitted maximal effect
# In short: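 Human CYP2C19 (5nM) with Luciferin-H EGE at 10uM (its KM) in 50mM KPO4 was preincubated with compound for 10 min at 37C. NADPH regeneration started a 60 min 37C reaction. Luciferin was read by luminescence, normalized to 57uM ketoconazole.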
# [18] = qHTS Assay for Identification of Small Molecule Agonists for Hypoxia Response Element Signaling Pathway (AID 914; active means well fitted activation curve with a large enough effect in the signal ratio, with a control signal flat, not every such curve was filed as active; the % refers to the signal ratio); conditions: ME-180 HRE-bla reporter, beta-lactamase ratio, CoCl2, 17 h; stronger effect = higher value
# In short: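 ME-180 cells carrying an HRE-driven beta-lactamase reporter were treated with compounds in a titration series plus an EC50 level of CoCl2 for 17 h at 37 degrees Celsius; CCF4 readout as the 460nm/530nm ratio gave AC50 values.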
# [19] = qHTS Assay for Identification of Small Molecule Antagonists for Thrombopoietin (TPO) Signaling Pathway (AID 918); conditions: TPO-dependent cell signaling reporter, antagonist mode; further: potency means the concentration at half of the fitted maximal effect; nearly all actives have a fitted effect of over 60% in size
# In short: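 Luminescence read-out: GPIIb-promoter luciferase in Ba/F3 cells carrying human TPO receptor. Compounds added with 26 pM TPO (EC50), 24 hrs, 37 C, 5% CO2; cells deprived of IL-3 overnight beforehand. Inhibition of signal scored.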
# Chain of Cytochrome P450 2D6 (Homo sapiens) (P10635 whole entry, looked up): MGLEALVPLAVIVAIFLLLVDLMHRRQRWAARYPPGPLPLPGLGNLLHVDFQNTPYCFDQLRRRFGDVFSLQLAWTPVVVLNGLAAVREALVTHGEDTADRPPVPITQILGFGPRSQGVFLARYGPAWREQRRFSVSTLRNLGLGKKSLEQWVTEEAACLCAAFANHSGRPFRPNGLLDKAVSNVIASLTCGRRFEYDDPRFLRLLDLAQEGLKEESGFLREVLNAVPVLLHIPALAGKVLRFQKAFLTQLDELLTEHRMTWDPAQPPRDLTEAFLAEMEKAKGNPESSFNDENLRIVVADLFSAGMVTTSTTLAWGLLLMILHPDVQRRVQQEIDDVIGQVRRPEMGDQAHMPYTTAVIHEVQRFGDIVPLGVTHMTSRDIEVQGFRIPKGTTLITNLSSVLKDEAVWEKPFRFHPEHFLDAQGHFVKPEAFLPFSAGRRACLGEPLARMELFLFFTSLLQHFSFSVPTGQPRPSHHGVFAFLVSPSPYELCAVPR
# Chain of Cytochrome P450 2C19 (Homo sapiens) (P33261 whole entry, looked up): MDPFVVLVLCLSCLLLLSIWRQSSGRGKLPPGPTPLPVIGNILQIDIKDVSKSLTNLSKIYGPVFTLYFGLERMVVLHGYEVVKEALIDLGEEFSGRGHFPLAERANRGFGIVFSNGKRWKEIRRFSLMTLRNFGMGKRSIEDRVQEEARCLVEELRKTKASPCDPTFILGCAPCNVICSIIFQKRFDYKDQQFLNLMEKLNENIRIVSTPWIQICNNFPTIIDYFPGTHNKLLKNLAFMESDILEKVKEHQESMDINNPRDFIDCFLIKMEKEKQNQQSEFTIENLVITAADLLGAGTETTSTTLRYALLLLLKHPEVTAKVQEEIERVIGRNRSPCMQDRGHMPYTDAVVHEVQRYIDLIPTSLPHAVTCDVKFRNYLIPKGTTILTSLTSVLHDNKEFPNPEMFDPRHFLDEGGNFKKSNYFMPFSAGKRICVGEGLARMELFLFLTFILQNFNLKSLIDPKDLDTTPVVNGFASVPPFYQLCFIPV
# Chain of Muscarinic acetylcholine receptor M1 (Rattus norvegicus) (P08482 whole entry, looked up): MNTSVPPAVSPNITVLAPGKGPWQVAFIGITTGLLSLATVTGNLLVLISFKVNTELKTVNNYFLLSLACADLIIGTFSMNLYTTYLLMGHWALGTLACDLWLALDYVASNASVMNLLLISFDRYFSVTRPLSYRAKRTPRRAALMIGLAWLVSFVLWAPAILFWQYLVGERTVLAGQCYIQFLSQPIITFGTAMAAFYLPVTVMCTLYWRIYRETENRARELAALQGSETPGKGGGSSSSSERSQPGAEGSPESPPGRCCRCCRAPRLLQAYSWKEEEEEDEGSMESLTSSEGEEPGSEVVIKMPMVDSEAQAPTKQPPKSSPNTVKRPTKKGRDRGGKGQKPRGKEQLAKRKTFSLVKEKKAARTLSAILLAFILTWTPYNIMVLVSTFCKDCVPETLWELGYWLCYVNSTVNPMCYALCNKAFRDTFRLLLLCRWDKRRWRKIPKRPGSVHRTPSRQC
# Chain of Pyruvate kinase (Leishmania mexicana) (Q27686 2-499 E452W): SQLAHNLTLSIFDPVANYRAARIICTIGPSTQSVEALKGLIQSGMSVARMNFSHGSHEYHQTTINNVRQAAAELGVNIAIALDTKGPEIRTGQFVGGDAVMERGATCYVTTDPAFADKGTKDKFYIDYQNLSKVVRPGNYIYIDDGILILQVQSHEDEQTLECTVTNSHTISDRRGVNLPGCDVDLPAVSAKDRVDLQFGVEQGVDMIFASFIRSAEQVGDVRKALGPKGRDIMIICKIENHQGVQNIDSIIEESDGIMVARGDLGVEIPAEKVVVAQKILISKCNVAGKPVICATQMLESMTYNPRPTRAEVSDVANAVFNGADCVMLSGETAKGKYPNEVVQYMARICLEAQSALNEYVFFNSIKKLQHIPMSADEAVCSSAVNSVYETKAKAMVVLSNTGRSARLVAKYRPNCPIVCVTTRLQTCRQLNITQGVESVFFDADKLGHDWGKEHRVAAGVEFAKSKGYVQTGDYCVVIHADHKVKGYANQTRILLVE
# Chain of Guanine nucleotide-binding protein G(i) subunit alpha-1 (Homo sapiens) (P63096 whole entry, looked up): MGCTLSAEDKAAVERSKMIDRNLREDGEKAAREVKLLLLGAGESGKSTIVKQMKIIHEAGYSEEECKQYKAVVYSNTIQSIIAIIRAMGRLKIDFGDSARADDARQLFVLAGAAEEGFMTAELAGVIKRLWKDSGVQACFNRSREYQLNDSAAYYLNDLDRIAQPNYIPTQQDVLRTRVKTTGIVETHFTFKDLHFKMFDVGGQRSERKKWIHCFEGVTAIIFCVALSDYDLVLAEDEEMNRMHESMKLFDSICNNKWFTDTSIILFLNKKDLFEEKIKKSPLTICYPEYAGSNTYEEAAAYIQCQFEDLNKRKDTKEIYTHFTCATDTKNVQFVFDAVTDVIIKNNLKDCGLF
# Chain of Cytochrome P450 3A4 (Homo sapiens) (P08684 whole entry, looked up): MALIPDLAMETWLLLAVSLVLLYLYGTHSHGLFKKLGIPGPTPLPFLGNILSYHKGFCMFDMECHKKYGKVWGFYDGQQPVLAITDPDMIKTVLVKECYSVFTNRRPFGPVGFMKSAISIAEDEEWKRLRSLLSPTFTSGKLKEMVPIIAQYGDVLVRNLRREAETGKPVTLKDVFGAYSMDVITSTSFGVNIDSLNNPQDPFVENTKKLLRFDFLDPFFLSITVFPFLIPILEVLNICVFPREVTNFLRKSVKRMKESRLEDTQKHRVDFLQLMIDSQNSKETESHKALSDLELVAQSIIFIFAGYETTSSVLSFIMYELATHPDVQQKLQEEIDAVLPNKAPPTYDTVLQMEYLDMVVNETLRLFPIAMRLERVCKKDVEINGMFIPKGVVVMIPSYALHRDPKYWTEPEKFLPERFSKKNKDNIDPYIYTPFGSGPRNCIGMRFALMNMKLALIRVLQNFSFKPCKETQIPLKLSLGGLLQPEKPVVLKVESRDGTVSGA
# Chain of Cytochrome P450 2C9 (Homo sapiens) (P11712 whole entry, looked up): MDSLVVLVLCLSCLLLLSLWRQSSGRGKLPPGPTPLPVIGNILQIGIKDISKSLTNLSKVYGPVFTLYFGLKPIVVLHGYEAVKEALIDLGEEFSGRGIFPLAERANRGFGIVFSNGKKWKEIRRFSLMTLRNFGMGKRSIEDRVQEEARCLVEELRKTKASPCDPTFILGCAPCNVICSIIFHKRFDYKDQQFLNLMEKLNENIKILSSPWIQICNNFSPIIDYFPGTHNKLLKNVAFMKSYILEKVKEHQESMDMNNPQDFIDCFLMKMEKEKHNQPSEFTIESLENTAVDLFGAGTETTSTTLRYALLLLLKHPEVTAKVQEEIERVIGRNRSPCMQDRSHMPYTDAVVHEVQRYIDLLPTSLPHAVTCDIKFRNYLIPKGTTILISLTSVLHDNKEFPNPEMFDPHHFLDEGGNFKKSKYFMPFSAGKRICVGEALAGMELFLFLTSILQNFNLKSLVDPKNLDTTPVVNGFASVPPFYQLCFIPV
smiles,measurement,setting,value
C[N+](C)(C)CCCCCC[N+](C)(C)C,outcome,[1],inactive
same,Potency,[2],inactive
same,Potency,[3],inactive
same,outcome,[4],inactive
same,Potency,[5],inactive
same,outcome,[6],inactive
same,outcome,[7],inactive
same,outcome,[8],inactive
same,Potency,[9],inactive
O=c1c(O)c(-c2ccc(O)cc2)oc2cc(O)cc(O)c12,Potency,[10],inactive
same,outcome,[11],inactive
same,Potency,[12],inactive
same,Potency,[2],15.8 µM (active)
same,outcome,[13],inactive
same,Potency,[14],15.8 µM (active)
same,Potency,[15],inactive
NCCS,outcome,[1],inactive
same,Potency,[3],inactive
same,Potency,[16],inactive
same,outcome,[4],inactive
same,Potency,[5],inactive
same,outcome,[6],inactive
same,outcome,[7],inactive
same,outcome,[8],inactive
same,Potency,[9],inactive
O=c1[nH]cnc2c1ncn2[C@H]1CC[C@@H](CO)O1,Potency,[10],inactive
same,outcome,[11],inactive
same,Potency,[12],inactive
same,Potency,[3],inactive
same,Potency,[15],inactive
CC(=O)c1ccc(S(=O)(=O)NC(=O)NC2CCCCC2)cc1,Potency,[10],inactive
same,outcome,[11],inactive
same,Potency,[12],inactive
same,outcome,[1],inactive
same,Potency,[2],inactive
same,Potency,[3],inactive
same,Potency,[14],inactive
same,Potency,[16],inactive
same,Potency,[17],inactive
same,Potency,[5],inactive
same,Potency,[15],inactive
same,outcome,[7],inactive
same,Potency,[9],inactive
O=C(O)Cc1cccc2ccccc12,Potency,[10],inactive
same,outcome,[11],inactive
same,Potency,[12],inactive
same,Potency,[3],inactive
same,Potency,[15],inactive
CCN(CC)C(=O)c1ccc(O)c(OC)c1,outcome,[1],inactive
same,Potency,[2],inactive
same,Potency,[3],inactive
same,Potency,[14],inactive
same,Potency,[17],inactive
same,Potency,[5],inactive
same,outcome,[7],inactive
same,outcome,[8],inactive
same,Potency,[9],inactive
CCN1CCC[C@H]1CNC(=O)c1cc(S(N)(=O)=O)ccc1OC,outcome,[1],inactive
same,Potency,[3],inactive
same,Potency,[17],inactive
same,Potency,[5],inactive
same,Potency,[9],inactive
CC(C)OC(=O)C(C)(C)Oc1ccc(C(=O)c2ccc(Cl)cc2)cc1,outcome,[1],inactive
same,Potency,[2],5.01 µM (active)
same,Potency,[3],inactive
same,Potency,[14],inactive
same,outcome,[4],inactive
same,Potency,[5],inactive
same,outcome,[6],inactive
O=c1cc(-c2ccc(O)cc2)oc2cc(O)cc(O)c12,Potency,[10],inactive
same,outcome,[11],inactive
same,Potency,[12],inactive
same,Potency,[2],inactive
same,outcome,[13],inactive
same,Potency,[17],7.94 µM (active)
same,outcome,[4],inactive
same,Potency,[15],inactive
same,outcome,[7],inactive
same,outcome,[8],inactive
same,Potency,[9],12.6 µM (active)
CN(C)CCC(c1ccccc1)c1ccccn1 (configuration not stated),Potency,[10],inactive
same,outcome,[11],inactive
same,Potency,[12],inactive
same,Potency,[3],inactive
same,outcome,[4],inactive
same,Potency,[15],inactive
same,outcome,[6],inactive
CCn1cc(C(=O)O)c(=O)c2ccc(C)nc21,Potency,[10],inactive
same,outcome,[11],inactive
same,Potency,[12],inactive
same,outcome,[4],inactive
same,Potency,[15],inactive
same,outcome,[6],inactive
CC(=O)CCCCn1c(=O)c2c(ncn2C)n(C)c1=O,outcome,[1],inactive
same,Potency,[2],inactive
same,Potency,[3],inactive
same,Potency,[14],inactive
same,Potency,[17],inactive
same,outcome,[4],inactive
same,Potency,[5],inactive
same,outcome,[6],inactive
same,outcome,[8],inactive
same,Potency,[9],inactive
O=C1NCC2(CCN(CCc3ccccc3)CC2)O1,outcome,[1],inactive
same,Potency,[3],inactive
same,outcome,[4],inactive
same,Potency,[5],inactive
same,outcome,[6],inactive
same,Potency,[9],inactive
COc1cccc(-c2cc(=O)c3ccccc3o2)c1N,outcome,[1],inactive
same,Potency,[3],7.94 µM (active)
same,outcome,[13],inactive
same,Potency,[16],inactive
same,Potency,[17],6.31 µM (active)
same,Potency,[5],0.398 µM (active)
same,outcome,[8],inactive
same,Potency,[9],12.6 µM (active)
O=c1c(-c2ccc(O)cc2)coc2cc(O)ccc12,Potency,[10],inactive
same,outcome,[11],inactive
same,Potency,[12],inactive
same,outcome,[1],inactive
same,Potency,[2],inactive and 6.31 µM (active)
same,outcome,[13],inactive
same,Potency,[14],inactive
same,Potency,[17],inactive
same,outcome,[4],inactive
same,Potency,[15],inactive
same,outcome,[6],inactive
CCCCC1C(=O)N(c2ccccc2)N(c2ccccc2)C1=O,Potency,[10],inactive
same,outcome,[11],inactive
same,Potency,[12],inactive
same,outcome,[1],inactive
same,Potency,[14],inactive
same,Potency,[17],inactive
same,outcome,[4],inactive
same,activation,[18],-18.4% (inactive) and -5.39% (inactive)
same,Potency,[5],inactive
same,Potency,[15],inactive
same,outcome,[6],inactive
same,Potency,[9],inactive
CC1=C(/C=C/C(C)=C/C=C/C(C)=C/C(=O)Nc2ccc(O)cc2)C(C)(C)CCC1,Potency,[10],31.6 µM (active)
same,outcome,[11],inactive
same,Potency,[12],31.6 µM (active)
same,outcome,[1],inactive
same,Potency,[16],6.31 µM (active)
same,Potency,[19],10 µM (active)
same,Potency,[15],39.8 µM (active)
same,outcome,[7],inactive
same,outcome,[8],inactive
same,Potency,[9],inactive
CCN(CC)CCOC(=O)c1ccc(N)cc1,outcome,[1],inactive
same,Potency,[3],inactive
same,Potency,[16],inactive
same,outcome,[4],inactive
same,Potency,[5],inactive
same,outcome,[6],inactive
same,Potency,[9],inactive

# From PubChem BioAssay (NCATS)
